Source: the supplement of paper PMC10849652
Of roughly 8,800 targets only a part is listed; those with a hit were picked by preference. About 0.5% of all pairs of compound and target were hits.

Experiments:
Assay in all cases: log2 fold change, soluble protein after heating vs DMSO (PISA); higher = thermal stabilisation; K562 lysate, 10 uM; active = over 0.2 and 3.5 SD of the protein, either way, in both replicates (recomputed)
erlotinib = compound: C#Cc1cccc(Nc2ncnc3cc(OCCOC)c(OCCOC)cc23)c1 [erlotinib]
Summary of the method: (§1)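 Pellets of K562 cells were dounce-homogenised in PBS pH 7.4 with 1 mM MgCl2, and the crude extract was held at 1 mg/mL protein for a 30 min treatment with 10 μM compound. Aliquots were heated for 3 min over 48°C-58°C and pooled before NP-40 was added to 0.5% at 4°C. The supernatant from 21,000xg for 90 min was quantified by TMTpro 16plex LC-MS/MS with channel sums equalised. Values are reported from duplicates as log-two fold change in thermal stability relative to solvent controls.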

[1] = compound: C/C(=N\NC(=O)C1=CC(=CC=C1)S(=O)(=O)N2CCOCC2)/C3=C(C=CC(=C3)Cl)O
Summary of the method: as §1

[2] = compound: C1=CC(=CC=C1C2=NC3=C(N2)C=C(C=C3)C(=O)N)OC4=CC=C(C=C4)Cl
Summary of the method: as §1

[3] = compound: C1=CC2=C(C=CC(=C2)/C=C\3/C(=O)NC(=NCC4=CC=CS4)S3)N=C1
Summary of the method: as §1

[4] = compound: C1=CC2=NC=CN=C2C=C1/C=C/3\C(=O)NC(=O)S3
Summary of the method: as §1

[5] = compound: C1=CC=C(C=C1)C2=NC(=C(N2)C3=CC=NC=C3)C4=CC(=C(C=C4)Cl)O
Summary of the method: as §1

[6] = compound: C1=CC=C2C(=C1)C3=NNC4=CC=CC(=C43)C2=O
Summary of the method: as §1

[7] = compound: C1CCN(C1)C(=O)NC2=CC=CC(=C2)NC3=NC=C(C(=N3)NCCC4=CN=CN4)Br
Summary of the method: as §1

[8] = compound: C1CN(CCC1(CC2=CC=C(C=C2)Cl)N)C3=NC=NC4=C3C=CN4
Summary of the method: as §1

IRAK-1-4 Inhibitor I = compound: C1COCCN1CCN2C3=CC=CC=C3N=C2NC(=O)C4=CC(=CC=C4)[N+](=O)[O-] [IRAK-1-4 Inhibitor I]
Summary of the method: as §1

ibrutinib = compound: C=CC(=O)N1CCC[C@@H](n2nc(-c3ccc(Oc4ccccc4)cc3)c3c(N)ncnc32)C1 [ibrutinib]
Summary of the method: as §1

[9] = compound: CC(=O)c1cnc2ccc(-c3cc(Cl)c(O)c(Cl)c3)nc2c1N[C@H]1CC[C@H](CN(C)C)CC1
Summary of the method: as §1

ralimetinib = compound: CC(C)(C)Cn1c(N)nc2ccc(-c3[nH]c(C(C)(C)C)nc3-c3ccc(F)cc3)nc21 [ralimetinib]
Summary of the method: as §1

[10] = compound: CC(C)(O)CC(=O)NCCn1ccc2ncnc(Nc3ccc(Oc4cccc(C(F)(F)F)c4)c(Cl)c3)c21
Summary of the method: as §1

[11] = compound: CC(C)C1=C2N=C(C=C(N2N=C1)NCC3=CC=CC=C3)NCCCCCCN
Summary of the method: as §1

[12] = compound: CC1=C(C(CC(=O)N1)C2=CC=C(C=C2)C(F)(F)F)C(=O)NC3=C(C=C4C(=C3)C=NN4)F
Summary of the method: as §1

[13] = compound: CC1=C(C2=C(C=C1)C(=O)C3=CC=CC=C3N2CCCN)C
Summary of the method: as §1

[14] = compound: CC1=C(C=C(C=C1)NC(=O)C2=CC(=CC=C2)C(C)(C)C#N)NC3=CC4=C(C=C3)N=CN(C4=O)C
Summary of the method: as §1

[15] = compound: CC1=C(C=C(C=C1)NC(=O)C2=CC(=CC=C2)N(C)C)NC(=O)C3=CC=C(C=C3)O
Summary of the method: as §1

[16] = compound: CC1=CC=C(C=C1)SC2=C3C=C(SC3=CN=C2)C(=O)N
Summary of the method: as §1

Measured: log2 fold change

PFAS (UniProt O15067)
inactive: erlotinib 0.014 | [1] 0.03 | [2] 0.006 | [3] 0.015 | [4] 0.011 | [5] -0.017 | [6] -0.018 | [7] -0.026 | [8] 0.001 | IRAK-1-4 Inhibitor I -0.006 | ibrutinib -0.007 | [9] -0.016 | ralimetinib 0.03 | [10] 0.006 | [11] 0.003 | [12] -0.015 | [13] -0.003 | [14] -0.041 | [15] 0.032 | [16] 0.002

PPIE (UniProt Q9UNP9)
Sequence of UniProt Q9UNP9 (Q9UNP9 whole entry, looked up): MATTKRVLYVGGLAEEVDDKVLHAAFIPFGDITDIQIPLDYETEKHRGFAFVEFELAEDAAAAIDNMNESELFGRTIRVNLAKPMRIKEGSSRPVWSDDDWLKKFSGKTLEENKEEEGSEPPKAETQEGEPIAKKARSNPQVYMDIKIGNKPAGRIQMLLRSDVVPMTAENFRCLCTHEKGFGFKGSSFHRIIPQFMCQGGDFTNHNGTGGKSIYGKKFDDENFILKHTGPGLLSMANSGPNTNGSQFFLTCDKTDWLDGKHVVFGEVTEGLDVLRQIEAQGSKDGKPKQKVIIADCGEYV
inactive: erlotinib 0.005 | [1] -0.022 | [2] 0.064 | [3] 0.031 | [4] -0.008 | [5] 0.001 | [6] -0.002 | [7] -0.025 | [8] 0.025 | IRAK-1-4 Inhibitor I -0.019 | ibrutinib -0.047 | [9] -0.015 | ralimetinib -0.041 | [10] -0.05 | [11] -0.025 | [12] -0.043 | [13] 0.021 | [14] 0.024 | [15] 0.034 | [16] -0.035

PDCD4 (UniProt Q53EL6)
Sequence of UniProt Q53EL6 (Q53EL6 whole entry, looked up): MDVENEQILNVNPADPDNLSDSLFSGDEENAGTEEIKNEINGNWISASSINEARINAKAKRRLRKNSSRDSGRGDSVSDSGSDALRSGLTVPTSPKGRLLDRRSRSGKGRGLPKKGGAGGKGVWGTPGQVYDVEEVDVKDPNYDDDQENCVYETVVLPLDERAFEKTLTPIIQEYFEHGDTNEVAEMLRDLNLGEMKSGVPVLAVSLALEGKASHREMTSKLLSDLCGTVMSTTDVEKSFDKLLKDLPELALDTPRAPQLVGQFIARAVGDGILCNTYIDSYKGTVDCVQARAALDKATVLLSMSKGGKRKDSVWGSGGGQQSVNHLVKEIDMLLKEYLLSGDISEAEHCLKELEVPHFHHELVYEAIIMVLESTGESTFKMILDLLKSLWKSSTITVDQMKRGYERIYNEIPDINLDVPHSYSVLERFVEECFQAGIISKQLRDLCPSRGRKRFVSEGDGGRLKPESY
inactive: erlotinib 0 | [1] -0.052 | [2] -0.02 | [3] -0.003 | [4] -0.004 | [5] -0.026 | [6] 0.014 | [7] -0.011 | [8] 0.008 | IRAK-1-4 Inhibitor I 0.015 | ibrutinib -0.002 | [9] -0.002 | ralimetinib 0.025 | [10] -0.032 | [11] 0.007 | [12] 0.025 | [13] -0.003 | [14] 0.032 | [15] 0.007 | [16] 0.011

POLA1 (UniProt P09884)
inactive: erlotinib 0.009 | [1] -0.039 | [2] -0.02 | [3] -0.015 | [4] -0.036 | [5] 0.084 | [6] -0.005 | [7] -0.034 | [8] 0.015 | IRAK-1-4 Inhibitor I -0.003 | ibrutinib 0 | [9] -0.013 | ralimetinib -0.032 | [10] 0.003 | [11] 0.001 | [12] 0.007 | [13] -0.001 | [14] 0.02 | [15] 0.022 | [16] -0.016

PHKA1 (UniProt P46020)
inactive: erlotinib -0.011 | [1] 0.003 | [2] -0.015 | [3] 0.063 | [4] 0.078 | [5] -0.027 | [6] 0.205 | [7] 0.05 | [8] 0.026 | IRAK-1-4 Inhibitor I 0.01 | ibrutinib -0.045 | [9] 0.012 | ralimetinib 0.03 | [10] -0.031 | [11] -0.053 | [12] 0.004 | [13] -0.019 | [14] -0.005 | [15] 0.032 | [16] 0.003

PMS2 (UniProt P54278)
inactive: erlotinib 0.036 | [1] 0.012 | [2] -0.058 | [3] -0.005 | [4] -0.015 | [5] -0.028 | [6] -0.032 | [7] -0.013 | [8] 0.012 | IRAK-1-4 Inhibitor I 0.001 | ibrutinib 0.027 | [9] 0.032 | ralimetinib 0.046 | [10] -0.047 | [11] 0.069 | [12] -0.038 | [13] -0.049 | [14] -0.019 | [15] -0.004 | [16] 0.002

PKP3 isoform 2 (UniProt Q9Y446)
Sequence of UniProt Q9Y446 (Q9Y446 whole entry, looked up): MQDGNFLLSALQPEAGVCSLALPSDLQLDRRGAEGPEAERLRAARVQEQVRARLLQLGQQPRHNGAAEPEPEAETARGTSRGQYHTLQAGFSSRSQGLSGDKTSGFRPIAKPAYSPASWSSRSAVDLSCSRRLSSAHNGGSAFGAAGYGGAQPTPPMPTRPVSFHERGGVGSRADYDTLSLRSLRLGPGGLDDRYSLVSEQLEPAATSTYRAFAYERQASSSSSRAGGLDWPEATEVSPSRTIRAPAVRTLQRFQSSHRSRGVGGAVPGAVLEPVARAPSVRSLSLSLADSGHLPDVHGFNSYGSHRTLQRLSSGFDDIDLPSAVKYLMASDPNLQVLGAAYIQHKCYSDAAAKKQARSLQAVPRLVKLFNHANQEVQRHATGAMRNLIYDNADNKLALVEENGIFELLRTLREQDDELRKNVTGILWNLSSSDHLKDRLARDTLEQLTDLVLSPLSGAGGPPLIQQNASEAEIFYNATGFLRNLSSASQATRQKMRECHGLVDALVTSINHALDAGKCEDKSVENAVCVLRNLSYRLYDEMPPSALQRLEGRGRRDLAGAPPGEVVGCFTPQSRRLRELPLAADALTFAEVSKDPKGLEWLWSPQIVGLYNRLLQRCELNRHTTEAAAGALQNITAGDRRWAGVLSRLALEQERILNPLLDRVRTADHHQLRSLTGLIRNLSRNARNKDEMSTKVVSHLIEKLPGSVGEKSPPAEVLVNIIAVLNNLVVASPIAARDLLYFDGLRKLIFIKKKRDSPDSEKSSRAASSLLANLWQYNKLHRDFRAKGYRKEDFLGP
inactive: erlotinib 0.063 | [1] -0.011 | [2] 0.042 | [3] 0.009 | [4] 0.006 | [5] -0.011 | [6] -0.02 | [7] -0.011 | [8] -0.013 | IRAK-1-4 Inhibitor I 0.015 | ibrutinib 0.005 | [9] -0.022 | ralimetinib -0.028 | [10] 0.009 | [11] -0.006 | [12] 0.014 | [13] 0.021 | [14] 0.004 | [15] -0.019 | [16] 0.052

PICALM (UniProt H0YEH1)
inactive: erlotinib -0.004 | [1] -0.111 | [2] 0.053 | [3] 0.066 | [4] -0.021 | [5] -0.015 | [6] 0.106 | [7] -0.219 | [8] -0.333 | IRAK-1-4 Inhibitor I 0.053 | ibrutinib -0.077 | [9] 0.009 | ralimetinib -0.035 | [10] -0.039 | [11] 0.05 | [12] 0.003 | [13] 0.014 | [14] -0.024 | [15] 0.012 | [16] -0.091

PLXNB2 (UniProt O15031)
Sequence of UniProt O15031 (O15031 whole entry, looked up): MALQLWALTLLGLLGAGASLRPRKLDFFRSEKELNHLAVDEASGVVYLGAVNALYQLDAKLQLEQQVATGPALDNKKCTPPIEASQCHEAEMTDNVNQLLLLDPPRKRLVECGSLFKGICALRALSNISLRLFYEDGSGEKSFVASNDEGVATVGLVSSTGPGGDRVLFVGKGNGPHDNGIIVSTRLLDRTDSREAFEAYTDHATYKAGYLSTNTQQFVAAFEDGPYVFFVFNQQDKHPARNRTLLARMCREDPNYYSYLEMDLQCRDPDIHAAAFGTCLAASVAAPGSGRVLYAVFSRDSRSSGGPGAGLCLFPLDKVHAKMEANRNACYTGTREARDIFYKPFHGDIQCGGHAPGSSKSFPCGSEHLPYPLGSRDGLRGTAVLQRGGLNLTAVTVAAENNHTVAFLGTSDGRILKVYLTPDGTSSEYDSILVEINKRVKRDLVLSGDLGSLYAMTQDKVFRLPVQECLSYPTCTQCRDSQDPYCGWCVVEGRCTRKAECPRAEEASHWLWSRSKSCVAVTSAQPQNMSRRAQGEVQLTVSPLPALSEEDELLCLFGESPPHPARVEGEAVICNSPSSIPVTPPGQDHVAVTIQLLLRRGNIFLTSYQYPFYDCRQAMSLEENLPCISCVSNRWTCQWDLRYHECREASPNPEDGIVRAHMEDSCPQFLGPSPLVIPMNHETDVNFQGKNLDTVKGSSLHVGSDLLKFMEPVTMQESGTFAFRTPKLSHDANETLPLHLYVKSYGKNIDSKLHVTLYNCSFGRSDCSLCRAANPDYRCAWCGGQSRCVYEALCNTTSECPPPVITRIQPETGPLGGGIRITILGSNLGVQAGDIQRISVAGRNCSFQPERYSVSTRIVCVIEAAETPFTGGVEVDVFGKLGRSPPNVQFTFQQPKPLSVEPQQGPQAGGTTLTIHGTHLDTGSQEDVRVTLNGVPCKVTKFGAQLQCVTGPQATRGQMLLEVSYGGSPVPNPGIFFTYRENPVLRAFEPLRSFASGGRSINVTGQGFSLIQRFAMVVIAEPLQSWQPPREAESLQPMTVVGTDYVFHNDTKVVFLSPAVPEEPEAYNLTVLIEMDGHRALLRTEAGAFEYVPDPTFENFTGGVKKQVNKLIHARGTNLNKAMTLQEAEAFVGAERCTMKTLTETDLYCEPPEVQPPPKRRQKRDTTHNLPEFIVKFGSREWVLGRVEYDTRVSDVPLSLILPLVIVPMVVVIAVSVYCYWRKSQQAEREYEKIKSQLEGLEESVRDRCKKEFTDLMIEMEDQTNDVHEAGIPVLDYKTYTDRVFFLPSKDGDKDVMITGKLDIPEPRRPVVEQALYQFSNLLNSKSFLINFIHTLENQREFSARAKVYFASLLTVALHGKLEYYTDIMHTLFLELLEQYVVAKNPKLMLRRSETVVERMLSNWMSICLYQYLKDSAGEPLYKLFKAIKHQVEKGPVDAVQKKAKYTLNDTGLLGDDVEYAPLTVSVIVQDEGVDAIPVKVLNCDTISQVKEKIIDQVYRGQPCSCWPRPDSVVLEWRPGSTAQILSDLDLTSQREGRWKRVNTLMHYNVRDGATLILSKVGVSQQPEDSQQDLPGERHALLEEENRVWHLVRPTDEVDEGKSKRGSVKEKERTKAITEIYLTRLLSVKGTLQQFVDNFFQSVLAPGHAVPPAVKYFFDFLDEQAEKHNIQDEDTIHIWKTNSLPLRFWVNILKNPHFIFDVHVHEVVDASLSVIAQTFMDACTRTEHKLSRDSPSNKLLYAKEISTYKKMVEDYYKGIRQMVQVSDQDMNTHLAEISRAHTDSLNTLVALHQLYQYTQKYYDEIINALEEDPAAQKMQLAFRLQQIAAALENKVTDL
inactive: erlotinib -0.014 | [1] -0.027 | [2] -0.013 | [3] -0.04 | [4] -0.037 | [5] 0.005 | [6] -0.018 | [7] -0.017 | [8] 0.049 | IRAK-1-4 Inhibitor I 0.004 | ibrutinib 0.019 | [9] 0.016 | ralimetinib 0.035 | [10] -0.026 | [11] -0.03 | [12] 0.033 | [13] 0.006 | [14] -0.02 | [15] -0.003 | [16] -0.016

PFDN2 (UniProt Q9UHV9)
Sequence of UniProt Q9UHV9 (Q9UHV9 whole entry, looked up): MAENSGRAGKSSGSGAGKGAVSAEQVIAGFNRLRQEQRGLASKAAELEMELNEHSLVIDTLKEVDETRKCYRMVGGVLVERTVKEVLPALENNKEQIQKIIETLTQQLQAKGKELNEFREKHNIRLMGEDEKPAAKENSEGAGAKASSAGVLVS
inactive: erlotinib -0.055 | [1] -0.003 | [2] -0.038 | [3] 0.006 | [4] 0 | [5] -0.027 | [6] 0.071 | [7] 0.043 | [8] -0.026 | IRAK-1-4 Inhibitor I -0.015 | ibrutinib 0.103 | [9] 0.006 | ralimetinib 0.08 | [10] 0.08 | [11] 0.005 | [12] 0.016 | [13] 0.034 | [14] -0.017 | [15] -0.033 | [16] -0.022

POLR2M (UniProt P0CAP2)
Sequence of UniProt P0CAP2 (P0CAP2 whole entry, looked up): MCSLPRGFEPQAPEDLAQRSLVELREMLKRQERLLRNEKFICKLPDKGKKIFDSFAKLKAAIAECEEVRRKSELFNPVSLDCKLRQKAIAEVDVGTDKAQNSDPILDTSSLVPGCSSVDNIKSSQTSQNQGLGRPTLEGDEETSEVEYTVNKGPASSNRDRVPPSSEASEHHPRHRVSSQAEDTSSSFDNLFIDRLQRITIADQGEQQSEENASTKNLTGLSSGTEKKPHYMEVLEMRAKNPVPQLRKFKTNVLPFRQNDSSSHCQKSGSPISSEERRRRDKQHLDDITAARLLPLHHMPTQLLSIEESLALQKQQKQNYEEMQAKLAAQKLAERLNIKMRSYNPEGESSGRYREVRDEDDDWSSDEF
inactive: erlotinib 0.075 | [1] -0.053 | [2] 0.014 | [3] 0.034 | [4] -0.013 | [5] 0.027 | [6] -0.045 | [7] -0.182 | [8] -0.002 | IRAK-1-4 Inhibitor I 0.026 | ibrutinib -0.011 | [9] 0.014 | ralimetinib -0.018 | [10] -0.042 | [11] -0.001 | [12] -0.014 | [13] -0.046 | [14] -0.055 | [15] -0.008 | [16] 0.007

PITRM1 isoform 2 (UniProt Q5JRX3)
Sequence of UniProt Q5JRX3 (Q5JRX3 whole entry, looked up): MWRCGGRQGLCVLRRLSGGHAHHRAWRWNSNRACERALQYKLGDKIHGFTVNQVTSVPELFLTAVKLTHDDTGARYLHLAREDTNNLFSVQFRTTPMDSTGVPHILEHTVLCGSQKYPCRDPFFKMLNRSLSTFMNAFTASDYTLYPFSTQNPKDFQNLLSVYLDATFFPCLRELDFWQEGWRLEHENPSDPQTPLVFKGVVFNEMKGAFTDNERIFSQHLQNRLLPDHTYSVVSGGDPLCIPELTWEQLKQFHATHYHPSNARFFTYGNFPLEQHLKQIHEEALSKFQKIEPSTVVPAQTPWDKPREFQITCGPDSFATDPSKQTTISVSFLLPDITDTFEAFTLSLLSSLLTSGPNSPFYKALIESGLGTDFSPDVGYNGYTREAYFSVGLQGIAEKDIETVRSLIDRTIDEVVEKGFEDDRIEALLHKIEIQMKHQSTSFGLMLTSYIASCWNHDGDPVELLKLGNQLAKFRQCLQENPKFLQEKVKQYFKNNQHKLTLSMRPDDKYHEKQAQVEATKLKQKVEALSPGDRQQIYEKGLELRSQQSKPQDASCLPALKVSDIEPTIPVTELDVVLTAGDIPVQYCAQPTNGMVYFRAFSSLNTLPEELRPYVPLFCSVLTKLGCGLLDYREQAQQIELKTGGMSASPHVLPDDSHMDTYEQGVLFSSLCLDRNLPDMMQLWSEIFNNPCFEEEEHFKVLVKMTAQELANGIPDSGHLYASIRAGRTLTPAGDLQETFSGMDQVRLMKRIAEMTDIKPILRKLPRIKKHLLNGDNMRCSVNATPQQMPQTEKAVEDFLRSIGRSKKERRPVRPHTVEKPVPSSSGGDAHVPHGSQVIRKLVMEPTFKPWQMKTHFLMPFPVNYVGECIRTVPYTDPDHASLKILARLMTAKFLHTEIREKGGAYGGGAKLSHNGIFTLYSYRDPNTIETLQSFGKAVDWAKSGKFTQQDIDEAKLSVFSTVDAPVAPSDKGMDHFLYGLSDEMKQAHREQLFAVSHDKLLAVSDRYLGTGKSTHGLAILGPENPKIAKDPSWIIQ
inactive: erlotinib -0.035 | [1] 0.011 | [2] 0.077 | [3] 0.04 | [4] -0.037 | [5] -0.025 | [6] 0.009 | [7] 0.016 | [8] 0.024 | IRAK-1-4 Inhibitor I -0.015 | ibrutinib 0.007 | [9] -0.004 | ralimetinib 0.134 | [10] -0.009 | [11] -0.019 | [12] 0.001 | [13] -0.021 | [14] -0.001 | [15] -0.005 | [16] 0.012
